According to PubChem BioAssay:
Where “and” joins values, the source holds several entries; their conditions need not be identical. Equal entries are not always repeated.

Key:
[1] = system: Botulinum neurotoxin type F light chain protease (Clostridium botulinum); experiment: Botulinum neurotoxin type F light chain protease inhibition, multiplex microsphere flow cytometry, validation set (AID 588459); details: multiplex microsphere protease substrate cleavage assay, at 10 µM, active compounds read high
[2] = target: Botulinum neurotoxin type A (Clostridium botulinum) (UniProt P0DPI0); experiment: BoNT/A light chain protease inhibitors, biochemical, multiplex microsphere flow cytometry, validation set (AID 588460); details: at 10 µM, active compounds read high
[3] = target: Lethal factor (Bacillus anthracis) (UniProt P15917); experiment: Lethal factor protease inhibitors, Bacillus anthracis, multiplex microsphere cleavage assay, validation set (AID 588461); details: flow cytometry, at 10 µM, active compounds read high

Measured: inhibition

Chain of Lethal factor (Bacillus anthracis) (P15917 whole entry, looked up): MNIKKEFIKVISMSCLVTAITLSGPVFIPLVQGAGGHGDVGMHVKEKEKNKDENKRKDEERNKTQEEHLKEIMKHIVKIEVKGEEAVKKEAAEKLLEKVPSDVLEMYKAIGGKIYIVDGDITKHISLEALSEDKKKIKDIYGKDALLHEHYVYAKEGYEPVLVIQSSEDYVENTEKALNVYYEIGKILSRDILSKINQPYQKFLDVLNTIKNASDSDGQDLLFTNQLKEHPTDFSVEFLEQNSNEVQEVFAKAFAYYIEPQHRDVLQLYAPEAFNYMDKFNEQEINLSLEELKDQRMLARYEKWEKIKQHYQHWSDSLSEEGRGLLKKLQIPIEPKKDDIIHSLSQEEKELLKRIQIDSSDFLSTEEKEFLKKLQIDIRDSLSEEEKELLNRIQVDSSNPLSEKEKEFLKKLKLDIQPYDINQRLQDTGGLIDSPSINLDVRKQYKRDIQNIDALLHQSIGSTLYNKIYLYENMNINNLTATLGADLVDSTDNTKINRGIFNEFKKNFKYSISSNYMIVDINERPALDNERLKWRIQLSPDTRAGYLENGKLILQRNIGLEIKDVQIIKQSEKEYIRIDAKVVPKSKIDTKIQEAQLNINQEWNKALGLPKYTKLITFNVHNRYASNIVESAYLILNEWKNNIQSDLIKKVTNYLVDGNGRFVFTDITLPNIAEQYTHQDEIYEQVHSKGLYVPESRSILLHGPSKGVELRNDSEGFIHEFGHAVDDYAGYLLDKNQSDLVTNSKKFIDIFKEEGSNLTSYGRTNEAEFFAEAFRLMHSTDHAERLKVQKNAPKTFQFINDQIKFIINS
Chain of Botulinum neurotoxin type A (Clostridium botulinum) (P0DPI0 whole entry, looked up): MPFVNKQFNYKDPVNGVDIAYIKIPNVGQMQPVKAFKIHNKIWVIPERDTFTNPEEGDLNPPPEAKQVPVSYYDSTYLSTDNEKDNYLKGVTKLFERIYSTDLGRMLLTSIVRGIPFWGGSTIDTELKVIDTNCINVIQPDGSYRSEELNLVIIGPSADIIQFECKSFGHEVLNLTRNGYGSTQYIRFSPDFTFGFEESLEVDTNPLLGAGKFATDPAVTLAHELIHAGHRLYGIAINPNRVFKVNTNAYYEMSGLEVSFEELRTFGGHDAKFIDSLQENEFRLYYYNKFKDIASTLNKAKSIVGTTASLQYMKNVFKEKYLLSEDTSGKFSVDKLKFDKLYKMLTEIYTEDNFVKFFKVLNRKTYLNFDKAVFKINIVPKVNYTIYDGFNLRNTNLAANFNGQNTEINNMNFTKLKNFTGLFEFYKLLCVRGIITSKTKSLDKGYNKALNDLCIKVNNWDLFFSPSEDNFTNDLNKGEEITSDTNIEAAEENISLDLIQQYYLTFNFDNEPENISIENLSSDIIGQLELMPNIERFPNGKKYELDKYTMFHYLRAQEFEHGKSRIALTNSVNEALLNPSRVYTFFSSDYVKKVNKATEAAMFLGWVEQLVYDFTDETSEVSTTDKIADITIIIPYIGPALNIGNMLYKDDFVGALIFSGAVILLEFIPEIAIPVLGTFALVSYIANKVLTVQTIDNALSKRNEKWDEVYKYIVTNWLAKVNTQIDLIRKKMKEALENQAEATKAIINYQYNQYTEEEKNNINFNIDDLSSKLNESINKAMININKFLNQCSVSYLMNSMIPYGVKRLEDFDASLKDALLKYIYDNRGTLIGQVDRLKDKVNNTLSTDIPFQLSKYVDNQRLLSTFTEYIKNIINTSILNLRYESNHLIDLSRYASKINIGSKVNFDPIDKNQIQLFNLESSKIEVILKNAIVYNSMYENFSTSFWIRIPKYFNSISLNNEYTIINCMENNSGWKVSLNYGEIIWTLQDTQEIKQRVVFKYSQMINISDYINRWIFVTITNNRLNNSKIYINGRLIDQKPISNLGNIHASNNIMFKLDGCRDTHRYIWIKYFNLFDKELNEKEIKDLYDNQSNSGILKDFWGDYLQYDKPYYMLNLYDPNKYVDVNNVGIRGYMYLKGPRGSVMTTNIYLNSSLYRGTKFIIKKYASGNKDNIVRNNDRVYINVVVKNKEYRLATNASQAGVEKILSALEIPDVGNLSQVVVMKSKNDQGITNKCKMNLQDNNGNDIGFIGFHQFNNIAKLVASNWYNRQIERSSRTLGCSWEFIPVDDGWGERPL

Cc1ccc(N2CCN(C(=S)c3ccc(-c4cccc([N+](=O)[O-])c4)o3)CC2)cc1
inactive: [1] -0.6% | [2] -1.4% | [3] -5.3%

CC(=O)O[C@]1(C(C)=O)CC[C@H]2[C@@H]3C=C(C)C4=CC(=O)CC[C@]4(C)[C@H]3CC[C@@]21C
inactive: [1] 2% | [2] 1.2% | [3] -4.2%

O=c1oc2c(CN3CCN(CCO)CC3)c(O)ccc2cc1-c1ccccn1
inactive: [1] -0.2% | [2] 0.8% | [3] -4.2%

NS(=O)(=O)c1cc2c(cc1C(F)(F)F)NCNS2(=O)=O
inactive: [1] 0.5% | [2] -0.4% | [3] 5.4%

Cn1nc(-c2ccccn2)nc2c(=O)n(C)c(=O)nc1-2
inactive: [1] -0.9% | [2] 2.9% | [3] -13%

CCOC(=O)C(=Cc1ccccc1OC)C(=O)OCC
inactive: [1] -0.7% | [2] -2.6% | [3] -6.9%

CCN(CC)C(=O)c1sc(NC(=O)c2c(OC)cccc2OC)c(C#N)c1C
inactive: [1] 6% | [2] 2.1% | [3] 3.6%

Cc1ccsc1C1NC(=O)c2ccccc2N1 (stereo not given)
inactive: [1] -6.7% | [2] -1.3% | [3] -5.3%

COc1cc(Cc2cnc(N)nc2N)cc(OC)c1OC
inactive: [1] 4.4% and 6.3% | [2] 0% and -0.2% | [3] -0.1% and 0.6%

COc1cc2c(cc1OC)C1(CCCCC1)CN(C)C2
inactive: [1] 1.7% | [2] -1.2% | [3] -1.7%
